Experimental data as given in PubChem BioAssay AID651949 (Broad Institute, 2012).
Measured potencies and affinities stand elsewhere. Active and inactive are the calls of the source.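 Rule for the calls: active = compounds lowering cell ATP signal whose fitted half-maximal concentration is at most twice the top tested dose; inconclusive = flat curve with 30 to 70% signal loss, or poor fit; inactive = the rest.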

test: HEK293T cell cytotoxicity, dose response, cytotoxicity control, CellTiter-Glo luminescence, dry powder, set 6 (AID 651949); settings: HEK293T viability, CellTiter-Glo ATP luminescence, 48 h; series mostly up to 26 µM; activity change, negative = cytotoxicity: at the top concentration

Structure (SMILES)	activity change, negative = cytotoxicity	outcome
COCCSc1nnc(-c2ccccc2)o1	-18.8% (inactive)	–
COCCOCCSc1nnc(-c2ccccc2)o1	15% (inactive)	–
c1ccc(CSc2nnc(-c3ccncc3)o2)nc1	-13.5% (inactive)	–
[O-][n+]1ccccc1CSc1nnc(-c2ccccc2)o1	-25.5% (inactive)	–
Fc1ccc(Cn2cc(CSc3nnc(-c4ccc(F)cc4)o3)nn2)cc1	-11.5% (inactive)	–
CSc1nnc(-c2ccccc2)o1	8.23% [at 120 µM] (inactive)	–
c1ccc(-c2nnc(SC3CCCCC3)o2)cc1	-2.18% (inactive)	–
Cc1ccc(-c2nnc(SCc3ccccn3)o2)cc1	-18.4% (inactive)	–
Fc1ccc(Cn2cc(CSc3nnc(C4CCCC4)o3)nn2)cc1	4.22% (inactive)	–
FC1(F)CCN(CCSc2nnc(-c3ccccc3)o2)CC1	-15.2% (inactive)	–
Cc1ccc(CSc2nnc(-c3ccccc3)o2)cc1	3.5% (inactive)	–
COc1cccc(CSc2nnc(-c3ccccc3)o2)c1	-8.87% (inactive)	–
O=C(Cc1ccccc1)c1nnc(-c2ccccc2)o1	-21.1% (inactive)	–
c1ccc(-c2nnc(SCc3cccnc3)o2)cc1	-16.5% (inactive)	–
c1ccc(-c2nnc(SCCN3CCOCC3)o2)cc1	5.28% (inactive)	–
c1ccc(CSc2nnc(-c3ccccc3)s2)cc1	-22% (inactive)	–
c1ccc(Cn2cc(CSc3nnc(-c4ccccc4)o3)nn2)cc1	2.94% (inactive)	–
c1ccc(-c2nnc(SCCN3CCN(c4ccccc4)CC3)o2)cc1	-23.5% (inactive)	–
COc1cccc(-c2nnc(SCc3ccccc3)o2)c1	-14.8% (inactive)	–
Cc1ccccc1-c1nnc(SCc2ccccc2)o1	4.81% (inactive)	–

Structure (SMILES)	activity change, negative = cytotoxicity	outcome
c1ccc(Sc2nnc(-c3ccccc3)o2)cc1	-13.6% (inactive)	–
N#Cc1cccc(-c2nnc(SCc3ccccc3)o2)c1	-15.6% (inactive)	–
c1ccc(CSc2nnc(-c3ccccn3)o2)cc1	-16.3% (inactive)	–
Clc1ccccc1-c1nnc(SCc2ccccc2)o1	-1.75% (inactive)	–
Fc1ccc(-c2nnc(SCc3ccccc3)o2)cc1	14.8% (inactive)	–
Brc1ccc(-c2nnc(SCc3ccccn3)o2)cc1	-26.7% (inactive)	–
COc1ccccc1CSc1nnc(-c2ccccc2)o1	-4.23% (inactive)	–
N#Cc1cccc(CSc2nnc(-c3ccccc3)o2)c1	-16.9% (inactive)	–
Fc1ccc(CSc2nnc(-c3ccccc3)o2)cc1	–	inactive
Fc1ccccc1CSc1nnc(-c2ccccc2)o1	-18.1% (inactive)	–
Clc1ccc(-c2nnc(SCc3cn(Cc4ccccc4)nn3)o2)cc1	16.9% (inactive)	–
N#Cc1ccccc1CSc1nnc(-c2ccccc2)o1	-15.6% (inactive)	–
FC(F)(F)CNCCSc1nnc(-c2ccccc2)o1	-0.89% (inactive)	–
c1ccc(-c2nnc(SCC3CC3)o2)cc1	-28.5% (inactive)	–
c1ccc(-c2nnc(SCCN3CCCC3)o2)cc1	-11.4% (inactive)	–
O=C(Cc1ccccc1)C(C(=O)c1nnc(-c2ccccc2)o1)c1ccccc1 (centres undefined)	-8.86% (inactive)	–
Clc1ccc(CSc2nnc(-c3ccccc3)o2)cc1	-5.48% (inactive)	–
FC(F)(F)Oc1ccc(CSc2nnc(-c3ccccc3)o2)cc1	14.6% (inactive)	–
Fc1ccc(-c2nnc(SCc3cn(Cc4ccccc4)nn3)o2)cc1	-12.7% (inactive)	–
